Source: PubChem BioAssay
In the library only some 7.1% were active in any assay of this set; here they are far more common.
PINK1 modulator – PINK1 expression modulation. PINK1 immunofluorescence, high-content cytometry, 24 h. Potency, µM (doses to about 76.6 µM), for the others: at the top dose activation (PINK1 increase), hits mostly activators. 0.2% of 410,000 active; active = well fitted activation curve with a large enough effect; inconclusive = small, poorly fitted or top-dose-only effect; cell line not stated here; also: potency is read from the fitted curve at half-maximal effect; % of control where 0% means no effect; nearly all actives have a fitted effect of over 65% in size
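Readout is PINK1 immunofluorescence, quantified alongside mitochondrial, cell and nuclear markers by laser-scanning microplate cytometry. Cells from a stable line were exposed to compound titrations (5 concentrations) for 24 hours, with CCCP controls.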
S2 tox – cell viability loss in ATXN counter-screen; S2 cells (HEK-293 line with an ATXN2-luciferase reporter) viability, CellTiter-Fluor protease fluorescence, 24 h; Potency, µM (highest dose often 56.7 µM), hits mostly cytotoxic; 0.49% of 400,000 active; also: potency is read from the fitted curve at half-maximal effect; nearly all actives have a fitted effect of over 40% in size
ATXN2 expr inh – inhibitors of ATXN2 expression; HEK-293 ATXN2-luciferase reporter, luminescence, 24 h; 0.72% of 360,000 active; Potency, µM (top dose mostly 57 µM), for the others: at the top dose activity change, negative = inhibition, most hits filed as inhibitors; also: potency is read from the fitted curve at half-maximal effect; % is scaled to controls: 0 for no effect and ±100 for the full control effect; nearly all actives have a fitted effect of over 55% in size
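ATXN2-luciferase reporter cells (luciferase flanked by upstream and downstream ATXN2 gene portions) were treated 24 h at 37 °C with compounds at up to 57 uM. SteadyGlo luminescence gave expression; GF-AFC fluorescence gave viability.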
MCF10A rereplic – inducers of DNA re-replication in MCF 10A breast cells; MCF 10A DNA re-replication, Hoechst nuclear intensity, 48 h; Potency, µM (doses to about 46.1 µM), for inactives: top-dose activity, positive = re-replication, actives largely listed as activators; 2.9% of 350,000 active; also: potency is read from the fitted curve at half-maximal effect; % of control where 0% means no effect; nearly all actives have a fitted effect of over 50% in size
IL-1B inflam inh – blocks inflammasome-driven IL-1 beta release | AID 743279 | activity change, % at 57.5 µM | THP-1 LPS/ATP IL-1B secretion, AlphaLISA, 16 h; hits give low values | 4.7% of 360,000 active; in the data active = activity change below about -50%; inconclusive = mostly about -30% to -49%; also: % is scaled to controls: 0 for no effect and ±100 for the full control effect
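THP-1 cells pretreated 1 hr with compounds (up to 57.5 uM final), then stimulated with LPS (250 ng/mL final) plus ATP (1.25 mM final); secreted IL-1B measured by AlphaLISA after 16 hr, decreased signal indicating inhibition.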
SW480 rereplic – induces DNA re-replication in SW480 colon adenocarcinoma cells; SW480 DNA re-replication, Hoechst DNA content imaging, 48 h; Potency, µM (series often up to 46.1 µM), inactives show top-dose re-replication activation, actives largely listed as activators; 1.8% of 340,000 active; also: potency is read from the fitted curve at half-maximal effect; % of control where 0% means no effect; nearly all actives have a fitted effect of over 55% in size
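Quantitative HTS format with DMSO vehicle controls; 48 hr drug incubation at 37 C, then 40 min Hoechst staining and scanning imager measurement at 405 nm excitation.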
The depositor's hits bear a star; i = inactive; ? = inconclusive; . = no result shown; [ ] = remark or other dose. Unless noted, calls follow the shape of the dose curve; as a rule, active = well fitted curve in the direction sought with a large enough effect; inconclusive = small, poorly fitted or top-dose-only effect, or another doubt; inactive = no such curve, though single readings can be large; an effect the other way counts as inactive or inconclusive.

SMILES | PINK1 modulator | S2 tox | ATXN2 expr inh | MCF10A rereplic | IL-1B inflam inh | SW480 rereplic
Cc1c(C(=O)NC(C)c2ccccc2)sc2ncnc(N(C)C3CCCCC3)c12 (centres undefined) | -1% | i | -30% | . | . | .
CC1CCN(c2ccccc2NC(=O)c2ccc(N3CCOCC3)c([N+](=O)[O-])c2)CC1 | . | ? | ? | 16µM* | 1 | -6%
O=C(Nc1nnc(SCC(=O)N2CCCc3ccccc32)s1)c1ccccc1 | -1% | i | 13% | 0% | -12 | -14%
N#CC(C#N)=C1C=CC=CN1/C(=C\c1ccco1)C(=O)c1ccccc1 | -1% | ? | ? | 2.6µM* | -98* | ?
COc1cccc(-c2ccnc(-n3ncc(C(=O)N(C)CCc4ccccn4)c3C)n2)c1 | 0% | i | . | . | . | .
CCc1ccccc1NC(=O)c1cn(C)c(=O)c2ccccc12 | 1% | i | -15% | . | . | .
Cc1cc(C)nc(/N=C(\N)Nc2ccccc2-c2ccccc2)n1 | ? | i | ? | 15% | -98* | 3%
O=C(Nc1ccc2c(c1)OCO2)c1cc(-c2ccc(Cl)cc2)on1 | 3% | i | ? | . | . | .
CCN(c1ccccc1)S(=O)(=O)c1ccc(OC)c(NC(=O)Cc2ccccc2OC)c1 | -1% | i | 4% | 10% | 0 | -33%
Cc1ccccc1NC(=O)Nc1nc(C(N)Cc2ccccc2)cs1 (centres undefined) | ? | ? | ? | . | -56* | .
COc1ccc2sc(N(CCCN(C)C)C(=O)c3ccc(S(=O)(=O)N4CCc5ccccc5C4)cc3)nc2c1 | -4% | ? | ? | ? | -118* | 30%
COc1ccc(/C=N/NC(=O)Nc2cccc3nsnc23)c(OC)c1 | 13% | i | -38% | ? | 67 | ?
COC(=O)Cn1c2ccc(Cl)cc2c2nc(C)sc21 | 0% | i | -10% | 3% | 28 | -128%
CCOc1ccc(/C=C/c2nc(C#N)c(Nc3ccc(OC)cc3)o2)cc1 | 1% | . | . | . | . | .
COc1ccc(OC)c(NS(=O)(=O)c2ccc(NC(=O)C3COc4ccccc4O3)cc2)c1 (centres undefined) | -1%[38.3 µM] | i | -32% | ? | -68* | 6%
COc1ccc(C2NCCc3c2[nH]c2ccccc32)cc1CN1CCc2cc(OC)c(OC)cc2C1C (centres undefined) | 1% | i | ? | ? | 0 | ?
CC(C)(C)c1ccc(S(=O)(=O)N2CCC(CO)(CC3CCCCO3)CC2)cc1 (centres undefined) | 2% | i | -10% | 0% | -72* | 3%
CCc1cc2c(CN(C)Cc3ccccc3F)cc(=O)oc2cc1O | 26% | i | -25% | 18µM* | 13 | ?
O.O=C([O-])CC([S-])C(=O)[O-].[Au+].[Na+].[Na+] (centres undefined) | . | i | . | . | . | .
CC(C)CC(COCc1ccc(C(F)(F)F)cc1)N1CCN(C(=O)c2ccc(C(F)(F)F)cc2)CCC1=O (centres undefined) | 1% | ? | ? | 24% | -54* | ?
CC(C)(C)NCc1cc(Cl)ccc1OCc1ccccc1F | 2% | i | -21% | 19% | -144* | -6%
Cc1c(N=Cc2cccnc2)c(=O)n(-c2ccccc2)n1C | 0% | i | 6% | 2% | 20 | -7%
O=C(/C=C/c1ccc(-c2ccccc2[N+](=O)[O-])o1)c1ccc(F)cc1 | 2%[38.3 µM] | ? | ? | -4% | -99* | -6%
O=S(=O)(Nc1c(S(=O)(=O)c2ccccc2)c2nc3ccccc3nc2n1C1CCCCC1)c1ccccc1 | -2% | i | -20% | 2.9µM* | -69* | 14%
CCCCCC1C(=O)CCC1CC(=O)O (centres undefined) | 2% | . | . | . | . | .
CC(C)(C)c1ccc(/C=C/C(=O)Nc2cccnc2)cc1 | 17% | i | 101% | ? | -52* | -1%
Cc1cc(=O)oc2cc(Oc3ccc([N+](=O)[O-])cc3[N+](=O)[O-])ccc12 | -3% | ? | 1% | ? | -104* | -36%
